Screening results deposited in PubChem BioAssay by several laboratories.
Shown are actives, neighbours in structure and some others; about 5.2% of the full set was active somewhere.
PostGolgi ctrl = inhibits growth of the yeast control strain; inhibition, % at 10 µM; AID 738; efflux-deficient yeast background strain, growth absorbance A615, 16 h; actives 5% (n = 98,000)
EphB4 ephrin blk = antagonists of human EphB4-ephrin-B2 interaction. EphB4 LBD / TNYL-RAW-Alexa532 peptide, fluorescence polarization. inhibition, % at 7 µM. actives 0.15% (n = 97,000);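 active means inhibition above the screen-wide mean inhibition plus 3 SD, cut at about 15% in these data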;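 further: 0% = DMSO wells and 100% = excess unlabeled TNYL-RAW peptide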
Target sequence (P54760 whole entry, looked up, the tested form may be a part): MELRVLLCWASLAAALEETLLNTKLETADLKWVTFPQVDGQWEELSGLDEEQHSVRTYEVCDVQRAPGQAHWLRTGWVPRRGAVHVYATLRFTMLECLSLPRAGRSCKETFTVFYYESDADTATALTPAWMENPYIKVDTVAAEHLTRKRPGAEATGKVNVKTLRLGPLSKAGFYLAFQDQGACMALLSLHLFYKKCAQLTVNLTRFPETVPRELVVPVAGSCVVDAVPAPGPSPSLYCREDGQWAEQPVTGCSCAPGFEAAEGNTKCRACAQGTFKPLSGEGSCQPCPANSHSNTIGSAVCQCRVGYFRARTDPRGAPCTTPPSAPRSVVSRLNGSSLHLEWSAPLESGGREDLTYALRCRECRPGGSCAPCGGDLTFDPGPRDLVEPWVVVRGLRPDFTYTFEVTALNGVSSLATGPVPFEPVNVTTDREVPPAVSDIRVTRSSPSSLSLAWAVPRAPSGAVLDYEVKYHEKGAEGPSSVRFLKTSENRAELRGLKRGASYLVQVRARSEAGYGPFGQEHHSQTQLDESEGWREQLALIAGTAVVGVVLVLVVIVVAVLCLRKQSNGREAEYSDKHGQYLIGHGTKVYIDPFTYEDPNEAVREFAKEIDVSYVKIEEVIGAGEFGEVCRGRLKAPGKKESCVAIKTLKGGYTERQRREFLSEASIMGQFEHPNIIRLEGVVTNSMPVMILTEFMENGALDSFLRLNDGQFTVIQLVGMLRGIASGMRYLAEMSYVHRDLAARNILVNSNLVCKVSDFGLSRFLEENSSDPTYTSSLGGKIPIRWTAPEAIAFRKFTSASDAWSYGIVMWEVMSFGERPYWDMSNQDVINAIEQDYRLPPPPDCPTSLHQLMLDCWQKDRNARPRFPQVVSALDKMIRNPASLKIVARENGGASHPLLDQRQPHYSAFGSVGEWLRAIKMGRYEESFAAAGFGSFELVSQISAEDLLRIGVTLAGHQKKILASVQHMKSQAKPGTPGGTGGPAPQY
Candida biofilm = kills Candida albicans biofilms; C. albicans biofilm + clotrimazole, Alamar Blue; inhibition, % at 6 µM; actives 0.14% (n = 85,000);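 active means inhibition above 20%; inactive means inhibition below 20%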;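 further: preformed 24 hr biofilms exposed to compound for 48 hr; 0% = biofilm without compound and 100% = blank killed by clotrimazole plus chlorhexidine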
PostGolgi yeast = growth inhibition of a yeast mutant, post-Golgi transport screen | actives 0.9% (n = 98,000) | post-Golgi transport phenotypic cell assay | inhibition, % at 10 µM;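 further: yeast cells grown in 1536-well plates; yeast grown about 18 h at 30C before absorbance read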
Numbers without * were called inactive; / = not tested or not shown. Unless noted, no stated cut-off is given here; in the data, active means inhibition above about 30%; inactive means the rest.

SMILES | PostGolgi ctrl | EphB4 ephrin blk | Candida biofilm | PostGolgi yeast
COc1ccc2c(c1)OC13CCN(C)CC1C2C(C(=O)c1ccc(F)cc1)C(=O)N3 (stereo not drawn) | / | / | 7.4 | /
Nc1nc2ccc(Oc3ccccc3)cc2s1 | 32.3* | 0.8 | 15.8 | 10.4
CC(=O)NC1C(c2nc3ccccc3s2)=C(c2ccccc2)C(=O)N1c1ccc(C)cc1 (stereo not drawn) | 13.8 | 3.0 | 0.6 | 64.0*
CCC(C)(C)n1nnnc1C(c1cc2cc(C)cc(C)c2[nH]c1=O)N1CCN(C(=O)c2ccco2)CC1 (stereo not drawn) | 8.3 | 0.2 | / | 0.8
CCn1c(O)c(/C=N/N=C/c2ccccc2)c2ccc(C3=NNC(=O)CC3)cc21 | 47.6* | 1.4 | 1.0 | 2.9
Cc1ccccc1CSc1nnc(-c2cccs2)n1Cc1ccco1 | 23.0 | 4.2 | 2.6 | -3.0
S=c1[nH]nc(C2CCCCC2)n1/N=C/c1cccs1 | 21.5 | -8.8 | / | 2.0
O=C(/C=C/c1ccco1)NC(=S)Nc1ccc(Cl)cn1 | 12.9 | -0.7 | 1.2 | -4.2
Cc1ccc(CNC(=O)c2sccc2-n2cccc2)cc1 | 30.5* | -3.9 | -1.7 | 15.6
COc1ccc(OC)c(NS(=O)(=O)c2cc(OC)ccc2OC)c1 | 12.4 | 5.0 | 0.3 | 5.8
O=C(c1ccc2c3c(cccc13)C(=O)N(O)C2=O)N1CCCCC1 | -1.1 | -4.2 | 7.3 | -2.2
COC(=O)c1[nH]c2ccc(F)cc2c1NC(=O)CCN1CCN(C(=O)c2ccco2)CC1 | 31.8* | 2.0 | 3.5 | 0.0
CCn1cc(C(=O)O)c(=O)c2cc(F)c(N3CCNCC3)cc21 | / | / | 21.9* | /
CCOc1ccc(-n2c(Cc3ccccc3)nnc2SCc2c(C)noc2C)cc1 | 8.9 | -2.4 | 3.8 | -6.3
CCSc1nnc(NC(=O)COc2ccc3ccccc3c2)s1 | 7.5 | 1.9 | 1.8 | -1.1
CCOC(=O)N1CCN(C(=O)CSc2nnc(COc3ccc(Cl)cc3)o2)CC1 | 5.7 | / | -0.6 | -7.2
O=C1c2ccccc2C(=O)N1CCSc1nnc(-c2ccco2)n1Cc1ccccc1 | 36.7* | -2.9 | 5.3 | 3.3
Cc1ccccc1C(=O)NC1CCN(CC(=O)Nc2nccs2)CC1 | 15.3 | -0.8 | -3.7 | 12.8
CC(C)(C)c1cc(C(=O)NCc2ccccc2)ccn1 | 0.9 | 4.4 | 2.4 | -8.3
O=C1/C(=C/c2ccc([N+](=O)[O-])cc2)C=C(c2ccccc2)N1c1ccc(O)cc1 | 73.6* | -0.2 | 4.7 | 92.3*
O=C(COc1ccc2c(c1)OCO2)NC12CC3CC(CC(C3)C1)C2 | 36.4* | -3.3 | 4.0 | -8.7
Cc1ccc(NC(=O)Nc2cccs2)cc1 | 37.9* | / | 4.0 | 2.5
COc1cc(CNC2CCCC2)cc(Cl)c1OCc1ccccc1Cl | 32.8* | 3.2 | / | 8.1
COc1cccc2c1OC1(C)CC2NC(=O)N1Cc1ccccc1 (stereo not drawn) | 18.3 | 1.5 | 2.7 | 14.9
COCc1cc(Sc2cccc(Cl)c2Cl)nc(-c2ccccc2)n1 | -8.5 | -1.1 | / | 8.3
SMILES | PostGolgi ctrl | EphB4 ephrin blk | Candida biofilm | PostGolgi yeast
O=C(NCc1ccc2c(c1)OCO2)c1cccc(S(=O)(=O)N2CCCCC2)c1 | 30.9* | 0.7 | 7.0 | 6.6
Cc1nn(-c2ccccc2)c(C)c1/C=N/O | 27.0 | 6.0 | 4.3 | -32.5
Cc1ccc(S(=O)(=O)N(CC(=O)Nc2cccc([N+](=O)[O-])c2)C2CCCCC2)cc1 | 35.2* | 4.5 | / | -8.4
COC(=O)[C@H](Cc1ccccc1)NC(=O)Nc1ccc(C)cc1 | 3.0 | 3.4 | 4.8 | 3.9
COCCn1c(C23CC4CC(CC(C4)C2)C3)n[nH]c1=S | 31.7* | 8.0 | 4.1 | 10.6
COc1cccc(-n2nnnc2SCC(=O)Nc2ccc(C(C)=O)cc2)c1 | / | 4.6 | -4.8 | /
CCc1ccc(C(=O)N2CCC(c3nc4ccccc4s3)CC2)cc1 | 36.8* | -5.5 | 4.2 | -6.4
O=C(Nc1ccon1)c1csc2c1CCCC2 | 32.0* | 8.8 | 4.8 | 17.4
CCOC(=O)c1cnn2c(C)cc(-c3ccccc3)nc12 | 26.0 | 5.2 | 9.6 | -4.1
Cc1cc(C)n(-c2ccc(C(=O)C(C#N)c3nc4ccccc4n3C)cc2)n1 (stereo not drawn) | 33.4* | 13.5 | 7.5 | 12.5
CN(C)CC(C(=O)c1ccccc1)c1ccccc1 (stereo not drawn) | 31.4* | / | -2.3 | 2.1
COc1ccc(NC(=O)c2cc3cc(OC)ccc3oc2=N)cc1 | 77.5* | / | 8.9 | 73.1*
Cc1cc(C)cc(C(=O)O/N=C(\N)c2ccc(Br)cc2)c1 | 30.0* | 3.5 | 5.0 | 8.5
COC(=O)CSc1nnc(CNc2ccc(Cl)cc2)n1Cc1ccccc1 | 46.0* | 2.1 | 3.4 | 64.8*
